Each structure is given as a SMILES string. Screen size: about 33,000 compounds; about 40 (0.1%) were called active. For the sample, actives were picked, then their nearest neighbours and some compounds at random. Unmarked numbers belong to inactive results. No stated cut-off is given here; in the data, active means z-score below about -3; inactive means the rest.

A short description of the assay: inhibitors of measles virus growth in cells, primary screen, measles RdRp inhibitor project, cell-based, single point, HTS (AID 745). The settings on record: infected Vero cells, GFP fluorescence, 64 h; stronger effect = lower value.
In the case of `O=C(NCc1ccc(F)cc1)c1ccc2c(=O)n(C3CCCC3)c(=S)[nH]c2c1`, the z-score was -0.53. Consider `COc1ccccc1-c1nc2nc(C)cc(=O)n2[nH]1`, for which the z-score was -0.19. With `CCCn1c2ccccc2c2n[nH]c(=S)nc21` the figure was -0.86. With `Cc1ccc2nc(N3CCC(C(=O)NC4CCCCC4)CC3)[nH]c2c1`, the z-score is 3.44. With `CC(C)(C)c1ccc(C(=O)Nc2ccc(N3CCOCC3)c(Cl)c2)cc1` the figure was -1.1. With `COc1ccc(C2C(C(=O)Nc3ccccc3F)=C(C)NC3=C2C(=O)CCC3)cc1OC` (stereo not given), the z-score is 0.03. In the case of `COc1ccc(C=NCCC2(c3ccc(OC)cc3)CCOC(C)(C)C2)cc1` (stereo not given), the z-score was -0.17. The figure for `O=C(NCc1ccccc1)c1ccc(CSCc2ccccc2Cl)o1` is -0.18; for `CC(=O)N1CCc2cc(Br)cc(S(=O)(=O)NCCCN3CCCCCC3)c21` it is 0.64. Consider `O=C(O)c1ccc(-n2cnnn2)cc1`, for which the z-score is 1.04. The figure for `Cc1c(C(=O)Nc2cccc(Cl)c2)oc2ccc(S(=O)(=O)N3CCOCC3)cc12` is -0.46; for `Cc1cc(C)cc(NC(=O)C(C)N(c2ccccc2)S(C)(=O)=O)c1` (stereo not given) it is 0.11; for `COc1ccc(-c2nc3ccccc3n2Cc2ccccc2)cc1OC` it is 0.26. As for `O=C(Nc1ccc(Oc2ccccc2)cc1)c1cn(-c2ccc(Cl)cc2)c(=O)c2ccccc12`, the z-score was -0.93. As to `Cc1cccc(NC(=O)c2cc3c(=O)n4cccc(C)c4nc3s2)c1`, the z-score was -1.13.

With `CCn1c(SCC(=O)Nc2ccc(F)cc2)nc2c(c1=O)SC(C)C2` (stereo not given), the z-score was -0.54.

In the case of `CCC(=O)N1CCc2cc(Br)cc(S(=O)(=O)N3CCCC(C(=O)N4CCN(c5cccc(C(F)(F)F)c5)CC4)C3)c21` (stereo not given), the z-score is -0.33. The figure for `Cc1ccccc1NC(=O)CC1Sc2ccccc2NC1=O` (stereo not given) is -0.07; for `O=C(CSc1nc2c([nH]c3ccccc32)c(=O)n1-c1cccc(Cl)c1)Nc1nccs1` it is -1.08; for `COc1cc(NC(=O)c2noc3c2CCCCC3)c(OC)cc1Cl` it is -0.93. The figure for `Cc1ccc(S(=O)(=O)N2CCCCCC2)cc1C(=O)Nc1ccc(Br)cc1` is -0.48; for `CC1(C)CC(=O)C2=C(C1)OC1=C(C(=O)CC(C)(C)C1)C2c1ccccc1C(=O)O` it is 0.12; for `Cc1ccc(-n2c(SCC(=O)OCc3ccccc3)nc3c(c2=O)SCC3)cc1` it is -1. Consider `Cc1onc(-c2ccccc2)c1C(=O)N1CCN(c2ccc(OCc3ccccc3)cc2)CC1`, for which the z-score is -0.43.

Take `O=C(CN1C(=O)c2cccc3cccc1c23)N1CCCCCC1`: the z-score is 0.09.

Regarding `CCCCNC(=O)c1ccc[nH]c1=S`, the z-score was 0.16.

Turning to `CN1CCN(C(=O)c2cnn3c(C(F)(F)F)cc(-c4ccc(Br)cc4)nc23)CC1`, the z-score was -0.34.

On to `COCCOC(=O)C1=C(C)NC(=O)NC1c1ccc(Br)s1` (stereo not given), for which the z-score was -0.55. As for `COc1cc(NS(=O)(=O)c2ccc(NC(=O)CN3C(=O)c4ccccc4C3=O)cc2)ncn1`, the z-score was -0.53. Regarding `COc1cc(C(=O)Nc2ccc(C(C)=O)cc2)cc(OC)c1OC`, the z-score is 0.14. On to `COC(=O)c1ccccc1Oc1c(F)c(F)nc(NCCO)c1F`, for which the z-score was -0.51. Regarding `Cn1c(=O)c(=O)n(C)c2cc(S(=O)(=O)N3CCCc4ccccc43)ccc21`, the z-score was -0.1. Consider `O=C(O)c1ccc2c(c1)C(=O)N(c1cccc(Oc3ccc4c(c3)C(=O)N(c3ccccc3)C4=O)c1)C2=O`, for which the z-score was -2.01.

In the case of `COc1cccc(C(=O)Nc2ccc3nc(N4CCCCC4)cc(C)c3c2)c1`, the z-score was -0.1. For the molecule `Cc1noc(NS(=O)(=O)c2ccc(NC(=O)c3cccc(Br)c3)cc2)c1C`, the z-score was 0.43. With `Cc1cc(C(=O)NCCCN=C2NS(=O)(=O)c3ccccc32)c2ccccc2n1` the figure was 1.11; with `Cc1cc(Cl)ccc1OC1C(=O)N(c2cccc([N+](=O)[O-])c2)C1c1ccccc1Cl` (stereo not given), -0.08; with `COc1ccc(C2Nc3ccccc3C(=O)N2c2ccc(Cl)cc2)cc1COc1ccccn1` (stereo not given), 0.19. For `Cn1ncc([N+](=O)[O-])c1C#N`, the z-score is -0.09.

For the molecule `CCOc1ccc(C(=O)Nc2ccc3nn(-c4ccc(OC)cc4)nc3c2)cc1Cl`, the z-score is 0.27.

On to `COC(=O)c1sc(=S)n(-c2ccc(OC)c(Cl)c2)c1N`, for which the z-score was 0.31. Consider `Cn1c(=O)c(Cl)c(O)c2ccccc21`, for which the z-score was 0.2.

Take `CCC(C(=O)NCCC(C)C)N1C(=O)CSc2ccc(C(C)(C)C)cc21` (stereo not given): the z-score is 0.55.

For the molecule `Cc1ccc(C2NC(=O)c3c(sc4c3CCCC4)N2)c(O)c1` (stereo not given), the z-score was -1.13. Turning to `COc1cc(C2CC(=O)c3cnc(NC(C)=O)nc3C2)cc(OC)c1OC` (stereo not given), the z-score was 1.22. On to `CN(C)c1ccc(C(O)(c2ccccc2)c2ccccc2)cc1`, for which the z-score was -0.51.

For `O=C1CCCN1CCCn1c(=S)[nH]c2ccccc2c1=O`, the z-score is -0.96.

For `Nc1nc2ccccc2n1CCOc1ccc([N+](=O)[O-])cc1`, the z-score was -0.25. Regarding `COc1ccc(OC)c(C2Nc3cccc4cccc(c34)N2)c1`, the z-score was -0.45. Take `Fc1ccccc1CSc1nc(NCC2CCCO2)c2ccccc2n1` (stereo not given): the z-score was -1.9.

In the case of `Nc1c(C(=O)Nc2ccc(Br)cc2)sc2nc3c(c(-c4ccco4)c12)CCCCC3`, the z-score was -0.89. As to `COc1cc(CNc2ccc3[nH]c(=O)[nH]c3c2)ccc1OCc1cccs1`, the z-score is -1.62. The figure for `CCOc1sc2nc(C)n(CC(=O)Nc3ccc(N(C)C)cc3)c(=O)c2c1C` is -1.08; for `COc1ccc(Cl)cc1NC(=O)CSc1nc2cc(OC)c(OC)cc2c2nc(C)nn12` it is -0.11; for `O=C1NC(c2ccccc2)Oc2ccccc21` (stereo not given) it is -0.5.

Turning to `O=[N+]([O-])c1ccc(C=Nc2ccc(-c3nc4ccccc4o3)cc2)s1`, the z-score was -1.32. On to `O=C1C2C3C=CC(C3)C2C(=O)N1c1ccc(Nc2ccc3c(c2)CCC3)c([N+](=O)[O-])c1` (stereo not given), for which the z-score is -1.35. For `Cc1cccc(C)c1NC(=O)CSc1ccc([N+](=O)[O-])cn1`, the z-score was 0.01. Turning to `CCCCCCn1c(SCC(=O)c2ccccc2)nc2c1c(=O)[nH]c(=O)n2C`, the z-score was -0.58. Take `CC(C)c1ccc(NS(=O)(=O)c2ccc3[nH]cc(C(=O)NC4CCCC4)c(=O)c3c2)cc1`: the z-score was -2.24. As to `O=C(NCCN1CCOCC1)c1cc(Sc2cccc(Cl)c2)nc2ccccc12`, the z-score was 0.36. On to `O=C(CN1CCN(Cc2cccc(Cl)c2)C1=O)NC1CCCCCCC1`, for which the z-score is 0.45.

Turning to `CCOc1ccc(Nc2cc(C(=O)NCCN3CCCC3)c3ccccc3n2)cc1`, the z-score was -0.89. As for `CCCCSc1nnc2c(n1)OC(c1ccc3c(c1)OCO3)N(C(C)=O)c1ccccc1-2` (stereo not given), the z-score is 0.17. In the case of `C=CCC1(C#N)C(=S)NC(c2ccccc2)=C(C(=O)OCC)C1c1cccnc1` (stereo not given), the z-score is 1.37. For `O=C(O)CCNC(=O)Cn1cnc2sc3c(c2c1=O)CCCC3`, the z-score is 1.62. For `Cc1ccc2nc(-c3ccccc3)c(Nc3ccccc3C)n2c1`, the z-score is -1.03. In the case of `O=C(CCCn1c(=O)[nH]c2cc(Cl)ccc2c1=O)NCCc1c[nH]c2ccccc12`, the z-score is -0.02. Consider `COc1ccc(C=Cc2nc3ccccc3[nH]2)cc1`, for which the z-score was -0.15. Take `CC(C)CC(=O)N1CCN(Cc2ccccc2Br)CC1`: the z-score is 0.09. Consider `CCCCNC(=O)c1cnn2c(C)c(Cc3ccccc3)c(C)nc12`, for which the z-score is -0.18. Consider `CN(Cc1ccccc1)C(=O)Cn1ncc2c(=O)oc3ccccc3c21`, for which the z-score is 1.21.

In the case of `CCOC(=O)c1cnc2ccc(Cl)cc2c1Nc1ccc2c(c1)OCCO2`, the z-score was -0.29. In the case of `O=C1C2C3c4ccccc4C(Br)(c4ccccc43)C2C(=O)N1c1ccc([N+](=O)[O-])cc1` (stereo not given), the z-score is -0.34.

As for `O=C(c1ccc(-n2c(=S)[nH]c3ccccc3c2=O)cc1)N1CCN(C2CCCCC2)CC1`, the z-score was -0.06. For the molecule `CCOC(=O)c1c(C)nc2c(C#N)c(C)n(-c3ccccc3)c2c1-c1ccc(Br)cc1`, the z-score was 3.74. As for `CCOc1ccc(C(=O)Nc2cccc(-c3nc4cc(C)ccc4o3)c2)cc1Br`, the z-score is -0.49. The figure for `C=CCn1c(SCCCC)nc2sc3c(c2c1=O)CCC3` is 1.46; for `O=c1oc2ccc3ccccc3c2cc1-c1nc(-c2ccccc2)cs1` it is 0.88. On to `CCn1cc(C(=O)NCCCN2CCCCCC2)c2cc(OC)c(OC)cc2c1=O`, for which the z-score was -0.6. Consider `Cc1cccc(N2CCN(C(=O)c3ccc4nc5ccc(Cl)cc5c(=O)n4c3)CC2C)c1` (stereo not given), for which the z-score is 0.3. Turning to `Cc1ccc(CNC(=O)CCNC(=O)Cn2ccc3ccccc3c2=O)cc1`, the z-score is -0.31. As to `CCOC(=O)c1sc(NC(=O)COc2ccc(C(C)C)c(C)c2)nc1C`, the z-score was -0.5. On to `CCCn1c(C(C)NC(=O)C(C)(C)C)nc2ccccc21` (stereo not given), for which the z-score is -0.58.

Regarding `O=C1C(=O)N(c2nccs2)C(c2ccccc2Cl)/C1=C(\O)c1ccc(F)cc1` (stereo not given), the z-score is 1.65. `O=C(Nc1c(C(=O)N2CCC(Cc3ccccc3)CC2)cnn1-c1ccccc1)c1ccc(Br)cc1`: the z-score was 0.43. On to `Cc1cc(C)cc(NC(=O)c2cnn3c(C(F)(F)F)cc(-c4ccco4)nc23)c1`, for which the z-score was 0.42. Turning to `O=C(CSc1nc2c(cnn2-c2ccc(F)cc2)c(=O)[nH]1)N1CCCCCC1`, the z-score was -0.88. The figure for `S=c1[nH]c(-c2ccc(Cl)cc2)cn1-c1cccc(Cl)c1` is -0.55; for `CC(=O)c1cccc(NC(=O)c2ccccc2C(=O)O)c1` it is -0.2.

(Values after PubChem BioAssay AID745 (Emory University Molecular Libraries Screening Center, 2007).)
